Measured values reported in PubChem BioAssay (EPA / NIEHS).
Activity calls are given as the source filed them. How the source made its calls: active means hit-call score of the fitted dose curve at least 0.9, where 1 is the maximum; inactive means score below 0.9.

Legend:
[1] = ATG_CMV_CIS: Attagene CIS-FACTORIAL HepG2 Assay for human CMV (Internal Marker) (AID 2282928); conditions: HepG2 CMV promoter reporter, transcription factor profiling; actives raise or lower the signal;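 further: endpoint acts as a background internal control marker rather than a target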
Summary of the method: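 Readout: fluorescent reporter cDNA fragments separated by capillary electrophoresis after RT-PCR and HpaI cut. Cells: HepG2 carrying transfected cis-promoter reporter constructs, dosed 24 h. Endpoint serves as background internal-marker control, fit bidirectionally versus DMSO.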

[2] = ATG_DR4_LXR_CIS: Attagene CIS-FACTORIAL HepG2 Assay for human Liver X Receptor (LXR), DR4 submotif (AID 2282929); conditions: HepG2 Attagene DR4 cis-reporter, mRNA transcription; AC50: actives raise or lower the signal unless noted; outcome: actives raise or lower the signal unless noted
Summary of the method: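 Measures endogenous transcription factor activity via a DR4-driven reporter transcript in human HepG2 cells. Compounds incubated 24 h; mRNA quantified by RT-PCR and capillary electrophoresis, analysed as gain or loss of signal versus DMSO.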

[3] = biological target: Aryl hydrocarbon receptor (Homo sapiens) (UniProt P35869); experiment: ATG_Ahr_CIS: Attagene CIS-FACTORIAL HepG2 Assay for human Aryl Hydrocarbon Receptor (Ahr) (AID 2282930); conditions: HepG2 AhR cis-factorial reporter transcription; actives raise or lower the signal
Sequence of Aryl hydrocarbon receptor (Homo sapiens) (P35869 whole entry, looked up): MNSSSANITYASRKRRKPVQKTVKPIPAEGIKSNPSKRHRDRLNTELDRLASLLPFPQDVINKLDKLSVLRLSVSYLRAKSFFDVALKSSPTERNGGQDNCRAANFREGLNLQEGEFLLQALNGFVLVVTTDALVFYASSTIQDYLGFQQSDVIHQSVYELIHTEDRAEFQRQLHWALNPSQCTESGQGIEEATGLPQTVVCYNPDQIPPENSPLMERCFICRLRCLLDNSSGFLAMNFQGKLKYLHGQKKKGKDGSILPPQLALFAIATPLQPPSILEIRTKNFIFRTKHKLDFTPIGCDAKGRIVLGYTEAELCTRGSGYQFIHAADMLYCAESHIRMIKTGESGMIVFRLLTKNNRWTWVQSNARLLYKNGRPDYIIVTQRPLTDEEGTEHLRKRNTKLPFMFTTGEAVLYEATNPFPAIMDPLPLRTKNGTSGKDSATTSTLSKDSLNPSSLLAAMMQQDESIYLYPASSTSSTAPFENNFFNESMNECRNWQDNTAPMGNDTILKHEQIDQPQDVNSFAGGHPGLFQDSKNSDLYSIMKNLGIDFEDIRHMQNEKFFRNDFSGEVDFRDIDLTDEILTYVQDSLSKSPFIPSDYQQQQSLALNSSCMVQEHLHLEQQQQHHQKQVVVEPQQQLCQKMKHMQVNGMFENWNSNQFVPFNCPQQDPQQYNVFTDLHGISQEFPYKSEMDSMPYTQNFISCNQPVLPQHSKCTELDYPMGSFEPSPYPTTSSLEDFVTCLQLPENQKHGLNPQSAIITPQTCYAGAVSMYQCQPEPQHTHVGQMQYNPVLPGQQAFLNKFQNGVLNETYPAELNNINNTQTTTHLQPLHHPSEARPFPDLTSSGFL
Summary of the method: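 Values derive from bidirectional fitting against DMSO negative control. Underlying signal: cis-element reporter mRNA in transiently transfected HepG2, harvested 24 h post-dose and measured by RT-PCR plus capillary electrophoresis.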

[4] = ATG_AP_1_CIS: Attagene CIS-FACTORIAL HepG2 Assay for human Activator Protein 1 (AP-1) (AID 2282931); conditions: HepG2 Attagene cis-factorial AP-1 reporter mRNA; actives raise or lower the signal
Summary of the method: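 Bidirectional concentration-response fitting against DMSO controls. Underlying signal: reporter mRNA from cis-promoter constructs in transiently transfected HepG2, measured after 24 h by RT-PCR and capillary electrophoresis.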

[5] = ATG_BRE_CIS: Attagene CIS-FACTORIAL HepG2 Assay for human Bone Morphogenetic Protein (BMP) Response Element (BRE) (AID 2282933); conditions: HepG2 BMP response element reporter, Attagene transcription factor profiling; actives raise or lower the signal
Summary of the method: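 Multiplexed cis-reporter assay, HepG2, 24 h exposure. mRNA from reporter units quantified via RT-PCR/CE; DMSO baseline; bidirectional curve fit.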

[6] = biological target: Retinoic acid receptor alpha (Homo sapiens) (UniProt P10276); experiment: ATG_DR5_RAR_CIS: Attagene CIS-FACTORIAL HepG2 Assay for human Retinoic Acid Receptor Alpha (RARE), DR5 submotif (AID 2282934); conditions: HepG2 Attagene cis-factorial RARE DR5 reporter, mRNA; actives raise or lower the signal;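 on AC50: reporter responds to endogenous RAR alpha beta and gamma in HepG2 not RARA alone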
Sequence of Retinoic acid receptor alpha (Homo sapiens) (P10276 whole entry, looked up): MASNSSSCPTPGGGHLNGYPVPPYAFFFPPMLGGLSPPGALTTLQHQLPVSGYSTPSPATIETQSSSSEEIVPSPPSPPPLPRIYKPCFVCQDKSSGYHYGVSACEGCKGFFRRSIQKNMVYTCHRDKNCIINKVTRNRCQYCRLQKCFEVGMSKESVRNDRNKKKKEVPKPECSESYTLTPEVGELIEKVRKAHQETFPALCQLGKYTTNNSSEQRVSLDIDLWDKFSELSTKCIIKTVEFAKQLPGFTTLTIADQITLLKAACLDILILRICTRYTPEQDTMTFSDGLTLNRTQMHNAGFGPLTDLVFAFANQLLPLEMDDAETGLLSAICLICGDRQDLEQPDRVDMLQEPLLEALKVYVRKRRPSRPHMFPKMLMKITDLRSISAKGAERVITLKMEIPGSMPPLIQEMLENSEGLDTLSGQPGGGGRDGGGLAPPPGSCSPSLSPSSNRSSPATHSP
Summary of the method: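 Endpoint fitted in both directions relative to DMSO as negative control. It reflects DR5 cis-element reporter mRNA induction in transiently transfected HepG2 cells, measured 24 h after dosing through RT-PCR and fluorescent capillary electrophoresis.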

[7] = biological target: Transcription factor E2F1 (Homo sapiens) (UniProt Q01094); experiment: ATG_E2F_CIS: Attagene CIS-FACTORIAL HepG2 Assay for human E2F Transcription Factor 1 (AID 2282935); conditions: HepG2 Attagene cis-reporter, E2F reporter RNA transcripts; actives raise or lower the signal
Sequence of Transcription factor E2F1 (Homo sapiens) (Q01094 whole entry, looked up): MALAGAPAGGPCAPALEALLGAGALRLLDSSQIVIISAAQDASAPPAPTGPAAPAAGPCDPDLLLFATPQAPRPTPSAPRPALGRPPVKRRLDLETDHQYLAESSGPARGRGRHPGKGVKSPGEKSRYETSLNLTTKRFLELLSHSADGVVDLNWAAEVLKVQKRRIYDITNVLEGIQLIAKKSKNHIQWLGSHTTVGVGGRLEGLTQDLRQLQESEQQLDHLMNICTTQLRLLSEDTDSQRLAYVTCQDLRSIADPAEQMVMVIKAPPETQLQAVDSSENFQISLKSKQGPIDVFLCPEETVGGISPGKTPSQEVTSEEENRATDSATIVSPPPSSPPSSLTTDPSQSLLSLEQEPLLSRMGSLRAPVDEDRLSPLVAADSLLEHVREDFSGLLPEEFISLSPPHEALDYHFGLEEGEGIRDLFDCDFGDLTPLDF
Summary of the method: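 First, HepG2 cells were transfected with reporter transcription units. Next, they were dosed for 24 h. Then RNA was isolated, converted to cDNA, PCR-amplified, FAM-labeled, HpaI-digested and analyzed by capillary electrophoresis.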

[8] = ATG_E_Box_CIS: Attagene CIS-FACTORIAL HepG2 Assay for human Enhancer Box (E-box) (AID 2282936); conditions: HepG2 E-box cis-reporter transcription, actives raise or lower the signal
Summary of the method: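 Endogenous transcription factor activity was sensed in human HepG2 liver cells through transfected cis-promoter reporter units. After 24 h of dosing, total RNA was reverse-transcribed and reporter cDNA resolved by capillary electrophoresis.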

[9] = ATG_M_61_CIS: Attagene CIS-FACTORIAL HepG2 Assay for M61 Transcription Factor (Internal Marker) (AID 2282937); conditions: HepG2 Attagene CIS-FACTORIAL M61 internal marker reporter; actives raise or lower the signal
Summary of the method: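 Fluorescence from labelled cDNA fragments, separated by capillary electrophoresis, quantifies reporter induction. HepG2 cells bearing transiently transfected cis-promoter MRTUs were incubated with test chemical for 24 h; DMSO defined baseline for gain/loss fitting.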

[10] = ATG_EGR_CIS: Attagene CIS-FACTORIAL HepG2 Assay for human Early Growth Response 1 (EGR1) (AID 2282938); conditions: HepG2 Attagene CIS-FACTORIAL EGR reporter mRNA; actives raise or lower the signal
Summary of the method: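 Cell-based multiplex transcription assay: HepG2 carrying transfected cis-element reporter units, 24 h chemical treatment. Fluorescence from capillary electrophoresis of RT-PCR products gives mRNA levels; fitting is bidirectional relative to DMSO.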

[11] = ATG_ERE_CIS: Attagene CIS-FACTORIAL HepG2 Assay for Estrogen Response Element (ERE) (AID 2282940); conditions: HepG2 ERE cis-reporter, Attagene RNA transcript; actives raise or lower the signal
Summary of the method: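 Fluorescence of capillary-separated, FAM-labelled reporter cDNA fragments indicates reporter mRNA levels in HepG2 cells exposed to chemicals for 24 h. Transient transfection with cis-regulated units; data fitted in both directions against DMSO.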

[12] = ATG_Ets_CIS: Attagene CIS-FACTORIAL HepG2 Assay for human Erythroblast Transformation Specific (ETS) (AID 2282941); conditions: HepG2 ETS cis-reporter transcription; AC50: actives raise or lower the signal unless noted; outcome: actives raise or lower the signal unless noted
Summary of the method: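 RT-PCR/capillary electrophoresis fluorescence read-out of reporter mRNA; HepG2 transient multi-reporter transfection; 24 h compound exposure; gain or loss of signal fitted bidirectionally relative to DMSO.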

[13] = biological target: Hepatocyte nuclear factor 3-beta (Homo sapiens) (UniProt Q9Y261); experiment: ATG_FoxA2_CIS: Attagene CIS-FACTORIAL HepG2 Assay for human Forkhead box A2 (FOXA2) (AID 2282942); conditions: HepG2 cis-reporter transcription factor activity, 24 h; actives raise or lower the signal
Sequence of Hepatocyte nuclear factor 3-beta (Homo sapiens) (Q9Y261 whole entry, looked up): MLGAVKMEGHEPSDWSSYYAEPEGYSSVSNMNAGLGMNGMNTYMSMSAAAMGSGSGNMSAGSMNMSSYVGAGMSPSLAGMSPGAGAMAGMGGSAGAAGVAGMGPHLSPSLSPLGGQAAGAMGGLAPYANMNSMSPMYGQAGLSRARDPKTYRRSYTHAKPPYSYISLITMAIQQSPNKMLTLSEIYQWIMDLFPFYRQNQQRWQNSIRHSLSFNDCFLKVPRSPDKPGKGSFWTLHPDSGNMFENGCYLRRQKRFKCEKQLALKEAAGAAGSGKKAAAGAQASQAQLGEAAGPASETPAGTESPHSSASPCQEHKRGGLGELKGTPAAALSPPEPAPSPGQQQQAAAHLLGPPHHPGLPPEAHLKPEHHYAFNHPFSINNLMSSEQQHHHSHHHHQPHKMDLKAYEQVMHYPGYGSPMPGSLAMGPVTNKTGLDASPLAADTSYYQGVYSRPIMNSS
Summary of the method: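 In transiently transfected human HepG2 cells, promoter-driven reporter mRNA levels after 24 h chemical exposure are determined via RT-PCR with capillary electrophoresis. DMSO serves as baseline for bidirectional fitting.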

[14] = ATG_GATA_CIS: Attagene CIS-FACTORIAL HepG2 Assay for human GATA Binding Protein (AID 2282944); conditions: HepG2 GATA cis-element reporter, Attagene multiplex mRNA; actives raise or lower the signal
Summary of the method: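 After transfecting HepG2 cells with multiple cis-regulated reporter units, chemicals are dosed for 24 h; isolated RNA undergoes RT-PCR and fluorescent labeling before capillary electrophoresis, with activity expressed against DMSO.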

[15] = biological target: Bile acid receptor (Homo sapiens) (UniProt Q96RI1); experiment: ATG_IR1_CIS: Attagene CIS-FACTORIAL HepG2 Assay for human Nuclear Receptor Subfamily 1 Group H Member 4 (NR1H4), IR1 submotif (AID 2282946); conditions: IR1 reporter transcription, actives raise or lower the signal
Sequence of Bile acid receptor (Homo sapiens) (Q96RI1 whole entry, looked up): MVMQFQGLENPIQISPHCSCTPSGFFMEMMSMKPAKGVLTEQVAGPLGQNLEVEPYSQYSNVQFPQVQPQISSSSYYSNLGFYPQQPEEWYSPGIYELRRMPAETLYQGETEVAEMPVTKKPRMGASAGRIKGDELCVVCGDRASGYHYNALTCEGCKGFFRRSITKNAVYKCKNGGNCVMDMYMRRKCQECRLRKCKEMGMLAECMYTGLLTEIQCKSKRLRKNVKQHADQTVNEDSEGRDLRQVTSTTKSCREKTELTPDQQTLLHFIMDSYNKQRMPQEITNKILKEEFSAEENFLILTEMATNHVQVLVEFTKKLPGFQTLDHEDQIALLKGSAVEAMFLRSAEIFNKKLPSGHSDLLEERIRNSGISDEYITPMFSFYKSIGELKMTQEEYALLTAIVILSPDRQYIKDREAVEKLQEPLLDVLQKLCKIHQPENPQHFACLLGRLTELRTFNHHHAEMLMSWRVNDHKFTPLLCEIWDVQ
Summary of the method: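 Readout: reporter transcript levels by RT-PCR with fluorescent capillary electrophoresis, from HepG2 cells transiently transfected with multiplexed cis-regulated reporters and dosed 24 h. Gain- or loss-of-signal fitted versus DMSO negative control.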

[16] = ATG_AP_2_CIS: Attagene CIS-FACTORIAL HepG2 Assay for human Activator Protein 2 (AP-2) (AID 2282932); conditions: HepG2 AP-2 cis-reporter, Attagene transcription factor profiling; AC50: actives raise or lower the signal unless noted; outcome: actives raise or lower the signal unless noted
Summary of the method: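 Cells (HepG2) transfected with promoter-driven reporter constructs, treated 24 h. Total RNA reverse-transcribed, reporter cDNA PCR-amplified, FAM-labelled by primer extension, digested, resolved by capillary electrophoresis. Activity fitted both directions versus DMSO.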

[17] = ATG_M_19_CIS: Attagene CIS-FACTORIAL HepG2 Assay for M19 Transcription Factor (Internal Marker) (AID 2282939); conditions: HepG2 Attagene CIS-FACTORIAL M19 internal marker reporter; actives raise or lower the signal
Summary of the method: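 Signals come from fluorescence of labelled reporter-specific PCR fragments resolved by capillary electrophoresis, following 24 h treatment of HepG2 cells transfected with cis-promoter reporter units; activity was fitted in both directions relative to DMSO.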

[18] = ATG_GLI_CIS: Attagene CIS-FACTORIAL HepG2 Assay for human Zinc Finger Protein GLI1 (AID 2282945); conditions: HepG2, Attagene cis-factorial reporter mRNA, GLI element; actives raise or lower the signal
Summary of the method: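 HepG2 cells transiently transfected with cis-promoter multiplexed reporter units report endogenous transcription factor activity. After 24 h chemical exposure, reporter mRNA was quantified by RT-PCR, 6-FAM labelling, HpaI digestion and capillary electrophoresis, with bidirectional fitting against DMSO.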

[19] = ATG_FoxO_CIS: Attagene CIS-FACTORIAL HepG2 Assay for human Forkhead box O (FoxO) (AID 2282943); conditions: HepG2 Attagene cis-reporter, FoxO element, mRNA; actives raise or lower the signal
Summary of the method: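 Values reflect reporter mRNA induction or loss in HepG2 cells 24 h post-dosing, fitted bidirectionally with DMSO as negative control and baseline. Detection used RT-PCR and fluorescence capillary electrophoresis.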

Structure (SMILES): COC(O)c1ccccc1 (stereo unspecified)
- outcome [1]: inactive
- outcome [2]: inactive
- outcome [3]: inactive
- outcome [4]: inactive
- outcome [5]: inactive
- outcome [6]: inactive
- outcome [7]: inactive
- outcome [8]: inactive
- outcome [9]: inactive
- outcome [10]: inactive
- AC50 [11]: 18.1 µM (active)
- outcome [12]: inactive
- outcome [13]: inactive
- outcome [14]: inactive
- outcome [15]: inactive

Structure (SMILES): CC(C)(C)c1ccc(CCC=O)cc1
- outcome [1]: inactive
- outcome [2]: inactive
- outcome [3]: inactive
- outcome [4]: inactive
- outcome [16]: inactive
- outcome [5]: inactive
- AC50 [6]: 72.3 µM (active)
- outcome [7]: inactive
- outcome [8]: inactive
- outcome [9]: inactive
- outcome [10]: inactive
- outcome [17]: inactive
- AC50 [11]: 144 µM (active)
- outcome [13]: inactive
- outcome [14]: inactive
- outcome [18]: inactive
- outcome [15]: inactive

Structure (SMILES): CCCCCCCCC1CCC(=O)O1 (stereo unspecified)
- outcome [1]: inactive
- outcome [2]: inactive
- outcome [3]: inactive
- outcome [4]: inactive
- outcome [16]: inactive
- outcome [5]: inactive
- outcome [6]: inactive
- outcome [8]: inactive
- outcome [9]: inactive
- outcome [10]: inactive
- outcome [11]: inactive
- outcome [12]: inactive
- outcome [13]: inactive
- outcome [19]: inactive
- outcome [14]: inactive
- outcome [18]: inactive
- outcome [15]: inactive

Structure (SMILES): CCC1CO1 (stereo unspecified)
- outcome [1]: inactive
- outcome [2]: inactive
- outcome [3]: inactive
- outcome [4]: inactive
- outcome [16]: inactive
- outcome [5]: inactive
- outcome [7]: inactive
- outcome [8]: inactive
- outcome [9]: inactive
- outcome [10]: inactive
- outcome [17]: inactive
- outcome [12]: inactive
- outcome [13]: inactive
- outcome [19]: inactive
- outcome [14]: inactive
- outcome [18]: inactive
- outcome [15]: inactive

Structure (SMILES): CCCCCCCC(OC)OC
- outcome [1]: inactive
- outcome [2]: inactive
- outcome [3]: inactive
- outcome [4]: inactive
- outcome [16]: inactive
- outcome [5]: inactive
- outcome [6]: inactive
- outcome [7]: inactive
- outcome [8]: inactive
- outcome [9]: inactive
- outcome [10]: inactive
- outcome [17]: inactive
- outcome [11]: inactive
- outcome [12]: inactive
- outcome [13]: inactive
- outcome [19]: inactive
- outcome [18]: inactive
- outcome [15]: inactive

Structure (SMILES): CCCCCCCCCCCCCCCCCC[N+](C)(C)Cc1ccccc1
- AC50 [2]: 12.8 µM (active)
- AC50 [3]: 12.3 µM (active)
- outcome [4]: inactive
- AC50 [16]: 88.1 µM (active)
- AC50 [5]: 4.38 µM (active)
- outcome [6]: inactive
- AC50 [7]: 12.8 µM (active)
- AC50 [8]: 18.4 µM (active)
- outcome [10]: inactive
- outcome [17]: inactive
- outcome [11]: inactive
- outcome [12]: inactive
- outcome [13]: inactive
- outcome [19]: inactive
- outcome [14]: inactive
- outcome [15]: inactive

Structure (SMILES): CC(C)(O)C(=O)c1ccccc1
- outcome [1]: inactive
- outcome [2]: inactive
- outcome [3]: inactive
- outcome [4]: inactive
- outcome [16]: inactive
- outcome [5]: inactive
- outcome [6]: inactive
- outcome [8]: inactive
- outcome [10]: inactive
- outcome [17]: inactive
- outcome [11]: inactive
- outcome [12]: inactive
- outcome [13]: inactive
- outcome [19]: inactive
- outcome [18]: inactive
- outcome [15]: inactive
